High-throughput results as filed in PubChem.
In the library only some 21% were active in any assay of this set; here they are far more common.
Shiga inhibitor: A qHTS for Small Molecule Inhibitors of Shiga Toxin; 290,000 tested, 9.2% active; AID 2315, 2010; Vero cells, Shiga toxin protein synthesis inhibition reporter; inhibition, % at 38.7 µM; in the data active = inhibition mostly above about 28%, no sharp cut-off; inactive = mostly below about 43%
CHX counter: Cycloheximide Counterscreen for Small Molecule Inhibitors of Shiga Toxin. AID 2314, 2010. max response, %. cell reporter, cycloheximide protein synthesis inhibition counterscreen. 300,000 tested, 12% active; in the data active = max response mostly above about 13%, no sharp cut-off; inactive = mostly below about 14%; note: read at 38.3 µM for the half of the compounds with a filed dose
Pf growth 96h: Primary qHTS for delayed death inhibitors of the malarial parasite plastid, 96 hour incubation; P. falciparum luciferase reporter growth, 96 h; Potency, µM (highest dose often 28.7 µM), usual class: inhibitors; 320,000 tested, 6.9% active; AID 504834, 2011
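P. falciparum expressing integrated firefly luciferase, in erythrocytes at 2% hematocrit, 0.05% parasitemia, incubated with compounds 96 h at 37 C, 5% CO2. Growth inhibition read as loss of luminescence; two-generation exposure targets delayed-death apicoplast inhibitors.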
NS1 inh: qHTS Assay for Inhibitors of Influenza NS1 Protein Function. Potency, µM (highest dose often 46.1 µM). 270,000 tested, 0.4% active; calls by dose curve; note: actives are rising curves; nearly all actives have a fitted effect of over 50% in size
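Compounds were scored for reversing the slow growth caused by influenza A NS1 in S. cerevisiae, measured by optical density at 600 nm. Assay medium contained 2% galactose at pH 6.0; NS1-free yeast of the same strain were the positive control.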
Pf growth 48h: Primary qHTS for delayed death inhibitors of the malarial parasite plastid, 48 hour incubation; P. falciparum luciferase growth in erythrocytes, 48 h; Potency, µM (doses to about 28.7 µM), hits mostly inhibitors; 310,000 tested, 5.9% active
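Cell-based growth assay: transgenic P. falciparum expressing firefly luciferase, cultured in red cells within RPMI 1640 containing 0.5% w/v Albumax, 24 mM bicarbonate and gentamycin. A drop in luciferase activity indicates inhibition.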
Sm TGR inh: qHTS Assay for the Inhibitors of Schistosoma Mansoni Peroxiredoxins | Schistosoma mansoni thioredoxin glutathione reductase (TGR), Q962Y6 | purified TGR, DTNB reduction, TNB absorbance 405 nm | Potency, µM (doses to about 114 µM), actives largely listed as inhibitors | 360,000 tested, 3% active | AID 485364, 2010; note: nearly all actives have a fitted effect of over 60% in size
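Kinetic colorimetric format: TGR-catalysed, NADPH-driven DTNB reduction monitored via TNB absorbance. Enzyme dispensed at 20 nM; compound exposure 15 min at room temperature before reaction start.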
Large screens that a line does not name were inactive. Unless noted, calls come from the whole dose curve; as a rule, active = well fitted curve in the direction sought with a large enough effect; inconclusive = small, poorly fitted or top-dose-only effect, or another doubt; inactive = no such curve, though single readings can be large; an effect the other way counts as inactive or inconclusive.

CCC(=O)c1ccc(OCC(=O)Nc2ccc(N3CCOCC3)cc2N2CCOCC2)cc1	Pf growth 96h 2.9µM, Pf growth 48h inconclusive
COc1ccc(Nc2nc(N)c([N+](=O)[O-])c(NCCO)n2)cc1	none
COc1ccc(/C=N/NC(=O)c2ccncc2)cc1CN1CCN(c2ccc(F)cc2)CC1	Pf growth 96h 3.7µM (no result: NS1 inh)
Cc1cc(C)n2nc(CNC(=O)c3cccc(Cl)c3)nc2n1	none (no result: Shiga inhibitor, CHX counter, Pf growth 96h, NS1 inh, Pf growth 48h)
COc1cccc(Oc2ccc(S(=O)(=O)N3CCCC3)cc2[N+](=O)[O-])c1	Pf growth 96h inconclusive, Pf growth 48h 10µM
CCc1oc(C(=O)OC)cc1CSC(=N)N	Pf growth 96h inconclusive, Pf growth 48h inconclusive, Sm TGR inh 20µM
O=C1NC(=O)N(c2ccccc2F)C(=O)/C1=C/c1ccc(Sc2nc3ccccc3[nH]2)o1	Sm TGR inh 7.08µM
COc1ccc(NC(=O)CC2NCCNC2=O)c(OC)c1 (centres undefined)	none (no result: Shiga inhibitor, CHX counter, Pf growth 96h, NS1 inh, Pf growth 48h)
COc1ccc(S(=O)(=O)NCc2ccncc2)cc1NC(=O)c1ccc(Cl)cc1	Pf growth 96h inconclusive (no result: Shiga inhibitor, CHX counter, NS1 inh)
c1csc(C(c2nnnn2C2CCCC2)N2CCCC3(CCCCC3)C2)c1 (centres undefined)	Pf growth 48h 2.08µM (no result: Pf growth 96h)
CCC(C)(C)NC(=O)C(c1ccc(C)cc1)N(CC1CCCO1)C(=O)CCC(=O)Nc1ccccn1 (centres undefined)	Pf growth 96h 11.7µM, Pf growth 48h inconclusive
O=C(CCN1C(=O)C2C3CCC(C3)C2C1=O)Nc1ccc(Br)cc1 (centres undefined)	CHX counter 12
O=C(/C=C/NNC(=O)c1ccc(Br)cc1)c1ccccc1	Shiga inhibitor 84, CHX counter 32, Pf growth 96h inconclusive (no result: Pf growth 48h)
CCC(=O)N1CCc2cc(Br)cc(S(=O)(=O)CCC(=O)Nc3ccc(C)c(C)c3)c21	none (no result: Shiga inhibitor, CHX counter, Pf growth 96h, NS1 inh, Pf growth 48h)
CCOC(=O)C1=C(CSc2nc3ccccc3s2)NC(=O)NC1c1cccc([N+](=O)[O-])c1 (centres undefined)	Pf growth 96h inconclusive, Pf growth 48h 5.9µM
CC(C)(C)OC(=O)N1CCN(C(=O)c2[nH]cnc2C(=O)N[C@@H](Cc2ccccc2)C(=O)OCc2ccccc2)CC1	Pf growth 96h inconclusive, Pf growth 48h inconclusive
COc1ccc(OC)c(C(=O)c2coc3ccc(OCC(=O)O)cc23)c1	none (no result: Pf growth 48h)
NS(=O)(=O)c1ccc(CCNc2ncnc3c2c(-c2ccccc2)cn3-c2ccc(F)cc2)cc1	Pf growth 96h inconclusive, Pf growth 48h inconclusive
Cc1ccc(CCNC(=O)CCCc2nnc3n(C)c(=O)c4sccc4n23)cc1	none (no result: Shiga inhibitor, CHX counter, Pf growth 96h, NS1 inh, Pf growth 48h)
Cc1ccc(N(C(=O)CCC(=O)Nc2cc(C)on2)C(C(=O)NC2CCCC2)c2ccccc2)cc1 (centres undefined)	Pf growth 48h 11.7µM
O=C(Nc1ccccc1)C1CC2CCC1C2 (centres undefined)	none
CCOc1cc(/C=C/c2nc3cc(C)c(C)cc3s2)ccc1OCC(=O)N1CCOCC1	Pf growth 96h 10µM, Pf growth 48h inconclusive
Cc1ccccc1Oc1cc(-n2ncc(Cl)c(Cl)c2=O)ncn1	CHX counter 14, Pf growth 48h inconclusive, Sm TGR inh 2µM
CCOCCCNC(=O)c1cc(-c2ccc(Br)s2)nc2ccccc12	Pf growth 96h 10.4µM (no result: Pf growth 48h)
Cc1cc(NC(=O)Cn2c(=O)c3c(ncn3CCC(C)C)n(Cc3ccccc3)c2=O)no1	Pf growth 48h 3.3µM
O=C(NCCOc1ccccc1)c1ccccc1Cl	Shiga inhibitor 55, CHX counter 43
CCCc1nn2c(=O)cc(CSCC(=O)Nc3nnc(CC)s3)nc2s1	Pf growth 96h 10µM
C/C=C\C(=O)Nc1cccc(C2=NOC3(C2)C[C@@H](C(N)=O)N(C(=O)c2ccccc2)C3)c1 (some centres undefined)	Pf growth 96h inconclusive, Pf growth 48h inconclusive
COc1ccc(N=C2NC(=O)/C(=C\C=C\c3ccco3)S2)cc1	Pf growth 96h inconclusive (no result: Sm TGR inh)
NNC(=O)CSc1cccc2cccnc12	none
COc1ccc(-c2nn(-c3ccccc3)cc2/C=N/N=C(N)N)cc1OC	Pf growth 96h 1.85µM, Pf growth 48h 1.65µM
CC(=O)C1=C(C)NC(SCc2cccc([N+](=O)[O-])c2)=C(C#N)C1c1ccco1 (centres undefined)	none
CC(C)Oc1ccc(N2CC(C(=O)Nc3ccccc3C(=O)NC3CC3)CC2=O)cc1 (centres undefined)	Pf growth 48h inconclusive (no result: Shiga inhibitor, CHX counter, NS1 inh)
COc1ccccc1NC(=O)Cc1noc(CN(C)Cc2cccs2)n1	Pf growth 96h 5.86µM
O=C(CCS(=O)(=O)c1ccc(Br)cc1)Nc1cc(F)ccc1F	Pf growth 96h inconclusive, Sm TGR inh 13µM
CCCc1ccc(C(=O)Cn2nc(C(=O)O)c3ccccc3c2=O)cc1	Pf growth 96h inconclusive, Pf growth 48h inconclusive (no result: NS1 inh)
COc1ccccc1N(C(=O)c1snc(C(N)=O)c1N)C(C(=O)NC1CCCC1)c1ccco1 (centres undefined)	none
Cc1ccc(C(C(=O)Nc2ccc(C(C)C)cc2)N(C)C(=O)c2ccc(=O)[nH]c2)cc1 (centres undefined)	Pf growth 48h inconclusive (no result: NS1 inh)
COc1cccc(-n2c(SCC(N)=O)nc3c(oc4ccccc43)c2=O)c1	none (no result: Shiga inhibitor, CHX counter, Pf growth 96h, NS1 inh, Pf growth 48h)
COc1ccc(-c2nc(CN3CCN(C(=O)c4ccco4)CC3)c(C)o2)c(OC)c1C	Pf growth 48h 7.4µM, Sm TGR inh inconclusive
COc1ccc(Cl)cc1NC(=O)Cn1c(=O)n(Cc2ccco2)c(=O)c2cccnc21	none (no result: Shiga inhibitor, CHX counter, Pf growth 96h, NS1 inh, Pf growth 48h)
O=C(NCSc1ccccc1)c1ccccc1	none (no result: Shiga inhibitor, CHX counter, NS1 inh)
Cc1oc(-c2ccc(Cl)cc2)nc1CSc1nc2ncccc2[nH]1	none (no result: Shiga inhibitor, CHX counter, Pf growth 96h, NS1 inh, Pf growth 48h)
CN(C)CCCN(C(=O)COc1ccc(Cl)cc1)c1nc2cc3c(cc2s1)OCO3	none
Cc1ccccc1NC(=O)CSc1nc2ccc(NC(=O)c3ccccc3)cc2s1	none (no result: Shiga inhibitor, CHX counter, Pf growth 96h, NS1 inh, Pf growth 48h)
O=C(Nc1ccccc1)C1C2CCCCC21 (centres undefined)	Shiga inhibitor 65, CHX counter 22
Cc1ccnc(NC(=S)NC(=O)/C=C/c2ccco2)c1	Shiga inhibitor 138, CHX counter 70, Sm TGR inh 25µM
COc1cc(Oc2nc(C(F)(F)F)nc3ccccc23)ccc1C=O	none
COc1ccc(/C=C2/C(=O)ON=C2c2ccccc2)cc1OC	Sm TGR inh inconclusive
O=c1cc(CO)oc(C(Nc2ccccn2)c2ccc(C(F)(F)F)cc2)c1O (centres undefined)	Pf growth 48h inconclusive, Sm TGR inh 40µM
CC(N)=O	none (no result: Shiga inhibitor, CHX counter, Pf growth 96h, Pf growth 48h, Sm TGR inh)
O=C(Cn1cc2c(n1)CCCCC2)N1CCCCC1	CHX counter 18, NS1 inh inconclusive
COc1ccc(CC(=O)NCCc2sc(-c3ccc(Cl)cc3)nc2C)cc1OC	none (no result: Shiga inhibitor, CHX counter, Pf growth 96h, NS1 inh, Pf growth 48h)
COc1ccc(NC(=O)C2CCCN2S(=O)(=O)c2cccc3cccnc23)c(OC)c1 (centres undefined)	Pf growth 96h 10µM
